# Screening results as filed in PubChem.
# Most compounds without a hit are left out; they make up all but 3.6% or so of the library.
# HSF1 inh = HSF1 inhibitors in luciferase reporter cells, primary screen, cell-based, NIH3T3, luminescence. NIH3T3-HGL HSE-luciferase, MG132-induced, luminescence 8 h; stronger effect = lower value. activity change, negative = inhibition, % at 7.5 µM (by protocol). 300,000 compounds, 0.77% hits. AID 2098, 2009;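 active = more than half of replicate wells show activity change below -50%, luminescence cut by over half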;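 note: luciferase reports HSF-1 transcriptional activity via heat shock element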
# LGR2 inh = inhibitors of bursicon-induced LGR2 CRE-luciferase signal, primary screen, cell-based, HEK293, CRE-luciferase reporter, bursicon stimulation | Drosophila bursicon receptor LGR2 (rickets) | bursicon-stimulated, 4 h | inhibition, % at 9.99 µM | 380,000 compounds, 0.35% hits | AID 720647, 2013;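 active = drop in luminescence signal, shown as inhibition above about 50% in the replicate tests, limit read from the data, passing the limit was not always enough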;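 note: agonist challenge used bursicon conditioned medium at about half maximal strength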
# TROY NFkB inh = inhibitors of TROY-driven NF-kB signaling, primary screen, Q293 LMP1-TROYcd cells, NF-kB luciferase, uHTS; Q293 LMP1-TROYcd NF-kB luciferase reporter, 4 h; inhibition, % at 10 µM; 360,000 compounds, 0.98% hits;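 active = compounds whose plate-normalised and pattern-corrected inhibition of the luciferase reporter signal at the single screening dose is 50% or more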
# TWEAK Fn14 block = inhibitors of TWEAK-Fn14 signaling, primary screen, luciferase reporter cells, uHTS | 360,000 compounds, 2% hits | TWEAK-stimulated Fn14 reporter cells, luciferase luminescence, 8 h | inhibition, % at 10 µM | AID 1159606, 2016; in the data active = inhibition above about 50%
# HSF1 activator = HSF-1 activators, primary screen, NIH3T3-HGL cells, MG132 stress, luminescence, single point; NIH3T3-HGL HSF-1 luciferase reporter, 8 h; 100% = twice DMSO control signal; activation, % at 9 µM; 300,000 compounds, 1.7% hits; AID 504408, 2011;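 active = mean replicate activation of at least 50% with a set share of replicates each reaching 50%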
# EBV LMP1 NFkB = EBV LMP1-driven NF-kappaB luciferase reporter inhibitors, primary screen, cell-based, luminescence, single point. LMP1-induced NF-kappaB luciferase reporter cells. inhibition, % at 12.5 µM. 350,000 compounds, 0.69% hits. AID 504558, 2011; in the data active = inhibition above about 41%
# Hits are given with their value; - = inactive; . = no result shown.
SMILES,HSF1 inh,LGR2 inh,TROY NFkB inh,TWEAK Fn14 block,HSF1 activator,EBV LMP1 NFkB
CCOc1nc(N2CCCCC2)nc(-n2cc(-c3ccccc3)nn2)n1,-,-,.,71.6,-,-
COc1ccccc1-n1ccnc(SCC(=O)NCc2ccccc2)c1=O,-54.7,-,-,-,-,-
c1coc(C2=Nc3cccc4cccc(c34)N2)c1,-,-,-,-,-,-
COC(=O)Nc1sc2c(c1C(=O)NCc1ccco1)CCCC2,-,.,-,-,-,55.8
Cc1cc(C)nc(NC(=O)/C=C/c2ccccc2Cl)c1,-,-,-,-,84.1,-
O=C(CN1CCOCC1)N1CC2(C1)[C@H](c1ccccc1)[C@@H](CO)N2Cc1ccccc1,.,-,.,.,.,.
O=C(CCl)Nc1cn(-c2ccccc2)nc1-c1ccc(F)cc1,-84,-,-,-,-,-
COC(=O)[C@]1(C)CCC[C@@]2(C)C3CC[C@@]4(C)C[C@]3(CCC21)CC(=O)N4 (some centres not stated),.,-,-,-,.,-
O=C(c1ccccn1)N1CC2(C1)[C@H](c1ccccc1)[C@@H](CO)N2C(=O)C1CCC1,.,-,.,.,.,.
COc1ccc(C(=O)N/N=C(\C)c2ccccn2)cc1OC,-,-,-,-,-,-
CCCNC(=O)N1C[C@@H](C)[C@@H](OC)CN(C)C(=O)c2ccc(NC(=O)C3CCC3)cc2OC[C@H]1C,.,-,.,.,.,.
CC(C)c1ccccc1NC(=O)COC(=O)CCN1C(=O)/C(=C\C=C\c2ccccc2)SC1=S,-,-,-,72,-,-
COc1cc(C(=O)Nc2ccc(C)cn2)ccc1OCC(=O)N1CCOCC1,.,-,-,-,.,-
COc1ccc(N=Nc2cc(OC)c(N)cc2OC)cc1,.,-,-,-,.,-
CCCCNC(=S)N(Cc1ccco1)Cc1cc2cc3c(cc2[nH]c1=O)OCCO3,-,-,-,-,156,-
CN(C)CCCNC(=O)C[C@@H]1CC[C@H]2[C@H](COc3ccc(NS(C)(=O)=O)cc3C(=O)N2C)O1,.,-,.,.,.,.
C[C@H](CO)N1C[C@H](C)[C@H](CN(C)C(=O)c2ccncc2)OCCCC[C@H](C)Oc2ccc(NS(=O)(=O)c3ccc(Cl)cc3)cc2C1=O,.,-,.,.,.,.
O=C(C1CC1)N1CC2(C1)[C@@H](c1ccccc1)[C@@H](CO)N2Cc1nccs1,.,-,.,.,.,.
COc1ccc(OC)c(S(=O)(=O)Nc2cc3c4c(c2)C(C)C(=O)N4CCC3)c1 (configuration not stated),-,-,57,-,-,-
C/C=C/c1ccc([C@@H]2[C@H](CO)N(CC3CCCC3)C23CN(C(=O)COC)C3)cc1,.,-,.,.,.,.
COc1ccc(N(C(=O)CCl)C(C(=O)NCCc2ccccc2)c2cccs2)cc1Cl (configuration not stated),-,-,-,52,-,-
CCc1cc2c(COC(=O)c3cccc(S(C)(=O)=O)c3)cc(=O)oc2cc1O,-,-,-,56,-,-
OC(CSc1c(Cl)cccc1Cl)CN1CCN(c2ccccc2F)CC1 (configuration not stated),-,-,-,-,-,-
CO[C@@H]1CN(C)C(=O)c2ccc(NC(C)=O)cc2OC[C@@H](C)N(CCC(F)(F)F)C[C@@H]1C,.,-,.,.,.,.
CCC(=O)N1CC2(CCN(Cc3ccc(F)cc3)CC2)c2c(n(C)c3cc(OC)ccc23)[C@@H]1CO,.,-,.,.,.,.
SMILES,HSF1 inh,LGR2 inh,TROY NFkB inh,TWEAK Fn14 block,HSF1 activator,EBV LMP1 NFkB
COc1ccc(C(=O)C(CN2CCOCC2)c2ccccc2)cc1F (configuration not stated),-,.,-,-,-,74
Cc1ccc(C(=O)N/C(=C\c2ccc(-c3ccccc3[N+](=O)[O-])o2)C(=O)NCCCN2CCOCC2)cc1,-,-,-,-,57.5,-
COc1ccc(-c2nsc3c(N4CCCCC4C)ncnc23)cc1 (configuration not stated),-94.5,94.6,90.5,97.6,-,73.3
O=C(O)c1cccc(N/N=C/c2cccc3ccccc23)c1,-,-,-,-,-,48
C[C@H](CO)N1C[C@H](C)[C@H](CN(C)C)OCCCC[C@H](C)Oc2ccc(NC(=O)Cc3ccccc3)cc2C1=O,.,-,.,.,.,.
S=C(N/N=C/c1ccco1)NC1CC2CCC1C2 (configuration not stated),-,-,-,-,58,-
O=C(C[C@@H]1C=C[C@@H](NC(=O)c2ccccc2)[C@@H](CO)O1)Nc1ccc(-c2ccccc2)cc1,.,-,.,.,.,.
Nc1ccccc1N=Cc1ccc(-c2cccc(Cl)c2)o1,-,-,-,-,55,-
Cc1ccc(/C=N/Nc2ccc(C(=O)O)cc2)s1,-76,90,-,-,-,70
O=C(CSC1CS(=O)(=O)c2cc([N+](=O)[O-])ccc21)NNC(=O)c1ccccc1 (configuration not stated),-,-,-,-,-,-
COc1ccc(OC)c(C(=O)/C=C/c2ccccc2C(F)(F)F)c1,-,.,-,59.2,212.0,-
C[C@@H]1CN([C@@H](C)CO)C(=O)c2cc(C#CCN(C)C)cnc2O[C@@H]1CN(C)Cc1cccc(C(=O)O)c1,.,-,.,.,.,.
O=C(Nc1nc(-c2ccccc2)c(C(=O)c2ccccc2)s1)c1ccc(S(=O)(=O)N2CCCCC2)cc1,-,-,-,52,-,-
C/C(=N\NC(=O)c1cc(-c2cccs2)nc2ccccc12)c1ccccn1,-,.,-,-,-,72.4
O=C(CSC(=S)N1CCCC1)c1ccccc1,-,-,-,-,55,-
O=C(N/N=C/c1sc2ccccc2c1O)c1ccccc1,-,.,-,-,270,-
CO[C@@H]1CN(C)C(=O)c2cc(NC(=O)c3cnccn3)ccc2OC[C@H](C)N(C(=O)C2CC2)C[C@H]1C,.,-,.,.,.,.
O=C(Nc1ccc(-c2csc(Nc3ccccc3)n2)cc1)c1cc([N+](=O)[O-])cc(C(F)(F)F)c1,-,-,-,66,-,-
CCOC(=O)C1=C(CN2CCN(C(=O)c3ccco3)CC2)NC(=O)NC1c1ccc(OC)cc1 (configuration not stated),-88.3,-,-,-,-,-
Cc1cc2ncc(-c3ncc(C(F)(F)F)cc3Cl)cn2n1,-,.,-,84,-,-
COc1ccc(S(=O)(=O)Nc2ccc3c(c2)C(=O)N([C@H](C)CO)C[C@@H](C)[C@H](CN(C)Cc2ccncc2)OCCCC[C@@H](C)O3)cc1,.,-,.,.,.,.
c1ccc(-c2nnc(-c3ccccn3)nn2)nc1,-,-,-,-,-,-
C[C@@H]1CCCCO[C@H](CN(C)C(=O)CCCN(C)C)[C@H](C)CN([C@H](C)CO)C(=O)c2cc(NS(C)(=O)=O)ccc2O1,.,-,.,.,.,.
CC(=O)n1c2c(c3ccccc31)OC(N)=C(C#N)C2c1cccc(Cl)c1Cl (configuration not stated),-,-,-,-,74,-
CC1CCCN(C(=O)c2ccc(S(=O)(=O)N3CCC(c4nc5ccccc5s4)CC3)cc2)C1 (configuration not stated),-,.,52,57,-,-
COc1ccc(-c2sc3ccc(N4CCOCC4)cc3c2C#CCO)cc1,.,-,54.3,89.6,.,-
COc1ccccc1-c1cc(C(F)(F)F)nc(S(=O)(=O)CCCC(=O)Nc2cc(C)on2)n1,-,.,-,-,-,-
